Vif-APOBEC3F blk – qHTS for Inhibitors of Vif-A3F Interactions: qHTS. HeLa A3F-eYFP + Vif (tagged APOBEC3F with the HIV-1 protein that degrades it), YFP fluorescence increase. Potency, µM (series often up to 46.1 µM), inactives show at the top dose activity, negative = active. hit rate 0.2% among 390,000. AID 602313, 2012; further: potency means the concentration at half of the fitted maximal effect; % of control where 0% means no effect; nearly all actives have a fitted effect of over 65% in size
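Fluorescence increase (Ex 488/Em 500-530) after overnight compound treatment at 37 deg C flags inhibition of Vif-driven A3F-eYFP loss in stable HeLa A3F-eYFP/Vif cells seeded overnight beforehand.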
IL1B secr inh – qHTS for Inhibitors of Inflammasome Signaling: IL-1-beta AlphaLISA Primary Screen; THP-1 LPS/ATP IL-1B secretion, AlphaLISA, 16 h; stronger effect = lower value; activity change, % at 57.5 µM; hit rate 4.7% among 360,000; AID 743279, 2014; in the data active means activity change below about -50%; inconclusive means mostly about -30% to -49%; further: on the % scale 0 is the no-effect control and ±100 the full control effect
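THP-1 cells pretreated 1 hr with compounds (up to 57.5 uM final), then stimulated with LPS (250 ng/mL final) plus ATP (1.25 mM final); secreted IL-1B measured by AlphaLISA after 16 hr, decreased signal indicating inhibition.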
Vif-APOBEC3G blk – qHTS for Inhibitors of Vif-A3G Interactions: qHTS; DNA dC->dU-editing enzyme APOBEC-3G (Homo sapiens), Q9HC16; Potency, µM (doses to about 46.1 µM), for the others: at the top dose activity, negative = active, actives largely listed as inhibitors; HeLa A3G-eYFP + Vif (tagged APOBEC3G with the HIV-1 protein that degrades it), YFP fluorescence, overnight; hit rate 0.076% among 410,000; further: potency means the concentration at half of the fitted maximal effect; on the % scale 0 is the no-effect control and ±100 the full control effect; nearly all actives have a fitted effect of over 60% in size
Target sequence (Q9HC16 whole entry, looked up): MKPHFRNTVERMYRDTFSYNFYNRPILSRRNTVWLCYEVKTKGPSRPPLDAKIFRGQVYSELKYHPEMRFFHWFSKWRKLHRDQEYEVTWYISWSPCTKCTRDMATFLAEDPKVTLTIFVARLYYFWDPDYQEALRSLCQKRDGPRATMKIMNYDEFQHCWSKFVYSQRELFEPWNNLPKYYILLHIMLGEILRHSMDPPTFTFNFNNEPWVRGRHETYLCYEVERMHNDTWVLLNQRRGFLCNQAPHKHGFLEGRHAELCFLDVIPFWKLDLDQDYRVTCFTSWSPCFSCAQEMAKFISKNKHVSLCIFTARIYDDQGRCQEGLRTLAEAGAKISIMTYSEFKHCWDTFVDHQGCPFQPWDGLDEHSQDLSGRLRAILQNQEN
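HeLa cells stably expressing Vif and C-terminally eYFP-tagged A3G, seeded overnight at 37 deg C, then exposed to compound by pintool overnight at 37 deg C. Rise in yellow fluorescence (Ex 488/Em 500-530, Acumen) marks blocked Vif-driven A3G degradation.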
SW480 rereplic – A quantitative high throughput screen for small molecules that induce DNA re-replication in SW480 colon adenocarcinoma cells. SW480 DNA re-replication, Hoechst DNA content imaging, 48 h. Potency, µM (highest dose often 46.1 µM), inactives show at the highest dose re-replication activation, hits mostly activators. hit rate 1.8% among 340,000; further: potency means the concentration at half of the fitted maximal effect; % of control where 0% means no effect; nearly all actives have a fitted effect of over 55% in size
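Per well, 250 cells were exposed to pinned compound for 48 hr. Nuclear DNA was visualised with Hoechst (40 min, 37 C) and total object intensity recorded by fluorescence scanning.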
Giardia kill – Small Molecules that selectively kill Giardia lamblia: qHTS. Giardia lamblia trophozoite viability. hit rate 0.15% among 340,000. activity change, % at 7.66 µM, hits read low; in the data active means activity change below about -80%; inconclusive means between about -30% and that limit;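 further: parasites exposed to compound for two days anaerobically before the ATP read; on the % scale 0 is the no-effect control and ±100 the full control effect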
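Trophozoites 100 cells/well + cpd; 48 hrs, 37 deg C, anaerobic. ATPLite 1-Step added, 15-30 min RT, luminescence read (ATP-based viability).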
MCF10A rereplic – A quantitative high throughput screen for small molecules that induce DNA re-replication in MCF 10a normal breast cells. MCF 10A DNA re-replication, Hoechst nuclear intensity, 48 h. Potency, µM (series often up to 46.1 µM), without a hit: at the highest dose activity, positive = re-replication, hits mostly activators. hit rate 2.9% among 350,000. AID 624296, 2012; further: potency means the concentration at half of the fitted maximal effect; % of control where 0% means no effect; nearly all actives have a fitted effect of over 50% in size
* = called active by the depositor; ? = inconclusive; . = no result given; [ ] = remark or other dose. Only some compounds are listed: those with a hit (about 6.9% of all), similar ones and a draw of the others. Unless noted, the call rests on the fitted dose curve; in most records, active means well fitted curve in the direction sought with a large enough effect; inconclusive means small, poorly fitted or top-dose-only effect, or another doubt; inactive means no such curve, though single readings can be large; an effect the other way counts as inactive or inconclusive.

SMILES | Vif-APOBEC3F blk | IL1B secr inh | Vif-APOBEC3G blk | SW480 rereplic | Giardia kill | MCF10A rereplic
C/C(=N\NC(=O)c1ccc(F)cc1)c1ccccn1 | -4% | -66* | -10% | ? | 11 | ?
COc1cccc(NC(=O)CSc2nc3ncc(Br)cc3[nH]2)c1 | -16% | 35 | 1% | -10% | -8 | 8%
Oc1ccc(Nc2ncnc3scc(-c4ccccc4)c23)cc1 | -22% | -10 | -6% | 4% | 9 | -3%
CCOc1ccc(S(=O)(=O)Oc2ccc3ccccc3c2)cc1 | 0% | -13 | ? | -1% | -1 | ?
Cc1ccc(N2CCN(Cc3nnc(-c4ccccc4F)o3)CC2)c(C)c1 | 4% | . | 0% | . | . | .
O=[N+]([O-])C(/C=C(\Cl)[N+](=O)[O-])=C(N1CCCCC1)N1CCCCC1 | -19% | -20 | 1% | ? | -82* | 0%
CS(=O)(=O)c1ccc(C(=O)OCC(=O)NC(=O)C2CCCCC2)cc1[N+](=O)[O-] | 0% | -60* | ? | ? | 6 | ?
COc1ccc(C(NC(=O)C2CCN(CCCOc3ccccc3)CC2)c2cccs2)cc1 (configuration not stated) | . | -56* | 1% | . | . | .
CCCC12CN3CC(C)(CN(C1)C3c1ccc([N+](=O)[O-])o1)C2=O (configuration not stated) | 3% | 1 | 1% | -6%[9.22 µM] | -87* | ?
CC(C)CNS(=O)(=O)c1cc(C(=O)OCC(=O)N2CCOCC2)c(Cl)cc1Cl | -14% | -95* | 5% | -8% | -30 | 30%
NC(=O)c1sc2nc(-c3ccccc3)c3c(c2c1N)CCCC3 | 0% | 8 | 0% | 15µM* | 8 | 21µM*
C[C@@H]1[C@H](c2ccccc2)OCCS(=O)(=O)N1Cc1cccc(C(F)(F)F)c1 | . | . | -2% | . | . | .
COc1cc2nc(N(CCN(C)C)C(=O)c3ccc(S(=O)(=O)N(C)CC4CCCO4)cc3)sc2cc1OC (configuration not stated) | 2% | 0 | 1% | -10% | -3 | 11%
COc1ccc(OC)c(NC(=O)c2sc3nc(Cc4ccccc4)cc(C(F)(F)F)c3c2N)c1 | 10µM* | -9 | 0% | 0% | 4 | ?
COc1ccc(-c2nc(SC(C)C(=O)NCC3CCCO3)n[nH]2)cc1 (configuration not stated) | -13% | 38 | -27% | 16µM* | 8 | 13µM*
CN(C)/C=C1/OC(=O)C(C#N)=C1c1ccc(Cl)cc1 | 0% | -7 | 0% | ? | -16 | 18µM*
Cc1ccc(-n2ncc3c(N4CCCCCC4)ncnc32)cc1C | 1% | . | -7% | . | . | .
Cn1c(N)c(C(=O)CCl)c(=O)n(Cc2ccccc2)c1=O | 7% | -97* | 1% | ? | 26 | -8%
Cc1ccccc1NC(=S)NCCO | 2% | 6 | -2% | -4% | -2 | -5%
O=C(COc1ccccc1)N1CCN(c2ccc([N+](=O)[O-])c(N3CCCCC3)c2)CC1 | -7% | -53* | 2% | ? | -1 | ?
OC(CNCC1CCCO1)Cn1c2ccccc2c2ccccc21 (configuration not stated) | -15% | -56* | 1% | 15% | -14 | -1%
CC(=O)Nc1c(C(=O)Nc2cccc(C)c2)nnn1-c1ccc(C)cc1 | -22% | . | -1% | . | . | .
COc1cccc(C2=CC(c3ccccc3F)n3ncc(C(=O)Nc4ccc(F)cc4)c3N2)c1 (configuration not stated) | -11% | . | -4% | . | . | .
CCS(=O)(=O)c1nc(S(=O)(=O)c2ccc(Cl)cc2)c(NCc2ccc(Cl)cc2)s1 | 0% | . | 1% | . | . | .
COc1ccc2nc(N3CCCC(C(=O)NCCCN4C(C)CCCC4C)C3)sc2c1 (configuration not stated) | -1% | -70* | -2% | 7% | -3 | 16%
SMILES | Vif-APOBEC3F blk | IL1B secr inh | Vif-APOBEC3G blk | SW480 rereplic | Giardia kill | MCF10A rereplic
CC(=O)c1ccc(NC(=O)Cn2c3ncccc3c(=O)n2-c2ccc(C)cc2)cc1 | 0% | . | 3% | . | . | .
Cc1ccc(CS(=O)Cc2ccc(C(=O)NC3CCCCCC3)o2)cc1 (configuration not stated) | 1% | -26 | -2% | 3% | -14 | 1%
CN(C)CCN(C(=O)c1ccc2c(c1)OCCO2)c1nc2c(Cl)cccc2s1 | -1% | 1 | 0% | -2% | -21 | 0%
CC1CCc2noc(NC(=O)c3ccccc3[N+](=O)[O-])c2C1 (configuration not stated) | -3% | . | 0% | . | . | .
COc1ccc(/C=C2\SC(N)=NC2=O)cc1 | 3% | -6 | 3% | 0% | 5 | 11%
CC(C)OC(=O)CC(=O)CSc1nc2c(cc1C#N)CCC2 | 5% | 14 | 0% | 10% | -21 | ?
CC[n+]1c(/C=C/Nc2ccccc2)oc2ccc(OC)cc21 | 5.6µM* | -18 | ? | ? | 13 | 18µM*
NCCNC(=O)Cn1c(=O)c2c3c(sc2n(Cc2ccccc2)c1=O)CCCC3 | -2% | -78* | 0% | 1% | -16 | 9%
Cc1cc(/C=C2\C(=N)N3N=C(CC(=O)N4CCOCC4)SC3=NC2=O)c(C)n1Cc1ccccc1 | -4% | 20 | 0% | -7% | 5 | 18µM*
CCOc1ccc(NC(=O)/C(C#N)=C/c2cn(CC(=O)O)c3ccccc23)cc1 | -6% | 9 | 1% | -3% | 7 | ?
Cc1ccc(-n2ncc3c(NCCc4ccccc4)ncnc32)cc1 | 4% | . | -1% | . | . | .
COc1cc(OC)cc(C(=O)NC2CCN(CCCOc3ccccc3)CC2)c1 | -8% | -52* | -9% | -4% | -9 | 26%
N#Cc1c(NC(=O)c2ccccc2Cl)n(Cc2ccccc2)c2nc3ccccc3nc12 | ? | -102* | ? | 11µM* | 4 | ?
O=C(c1ccc2c(=O)n(Cc3ccccc3)c(=S)[nH]c2c1)N1CCOCC1 | 5% | 38 | 1% | -7% | 21 | 4%
O=S(=O)(c1ccc(Cl)cc1)c1snnc1-c1ccccc1 | -1% | -115* | -30% | ? | -13 | ?
O=C(Cc1cn(Cc2cccc(Cl)c2)c2ccccc12)N1CCCCCC1 | -25% | -65* | 1% | -65% | -3 | ?
COc1cc(OC)cc(-c2cc3nc(C)c(CCC(=O)O)c(C)n3n2)c1 | 1% | 29 | -8% | 0% | 8 | 18µM*

Compound activity from PubChem BioAssay.
